Assay outcomes (PubChem BioAssay)
Only some compounds are listed: those with a hit (about 3% of all), similar ones and a draw of the others.
PAFAH1B2 inh: PAFAH1B2 (human) inhibition | P68402 | recombinant PAFAH1B2, FP-rhodamine activity probe, fluorescence polarization | inhibition, % at 3.39 µM | 1.2% of 340,000 active | AID 492953;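 active = inhibition above the mean of all tested compounds plus 3 SD, cut at about 24% in these data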
PAFAH2 inh: inhibitors of human PAFAH2. inhibition, % at 3.39 µM. recombinant PAFAH2, FP-rhodamine activity probe, fluorescence polarization. Q99487. 0.99% of 340,000 active;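 active = inhibition above the mean over all tested compounds plus 3 SD, cut at about 30% in these data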;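 also: inhibitors block probe labeling of enzyme so polarization drops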
Fh CTSL1 inh: cathepsin L1 inhibition, PFM18AAP counter-screen | 0.49% of 300,000 active | inhibition, % at 5.96 µM | recombinant F. hepatica cathepsin L1, Z-Leu-Arg-MCA fluorescence | AID 1906;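 active = inhibition above the mean of all tested compounds plus 3 SD, set per screening campaign, cut at about 17% in these data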
PP5 inh: PP5 (human) phosphatase inhibition. purified PP5c, OMFP substrate fluorescence. inhibition, % at 6.7 µM. 0.18% of 320,000 active;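 active = inhibition above the campaign's mean inhibition across all tested compounds plus 3 SD, cut at about 9.5% in these data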
pPAFAH FP inh: pPAFAH (human) enzyme inhibition; inhibition, % at 3.39 µM; recombinant pPAFAH, FP-rhodamine probe fluorescence polarization; Q13093; 1.5% of 330,000 active; AID 463082;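 active = inhibition above the mean inhibition across the screen plus 3 SD, cut at about 25% in these data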;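 also: inhibitors block binding of the rhodamine activity-based probe so polarization drops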
Target sequence (Q13093 whole entry, looked up): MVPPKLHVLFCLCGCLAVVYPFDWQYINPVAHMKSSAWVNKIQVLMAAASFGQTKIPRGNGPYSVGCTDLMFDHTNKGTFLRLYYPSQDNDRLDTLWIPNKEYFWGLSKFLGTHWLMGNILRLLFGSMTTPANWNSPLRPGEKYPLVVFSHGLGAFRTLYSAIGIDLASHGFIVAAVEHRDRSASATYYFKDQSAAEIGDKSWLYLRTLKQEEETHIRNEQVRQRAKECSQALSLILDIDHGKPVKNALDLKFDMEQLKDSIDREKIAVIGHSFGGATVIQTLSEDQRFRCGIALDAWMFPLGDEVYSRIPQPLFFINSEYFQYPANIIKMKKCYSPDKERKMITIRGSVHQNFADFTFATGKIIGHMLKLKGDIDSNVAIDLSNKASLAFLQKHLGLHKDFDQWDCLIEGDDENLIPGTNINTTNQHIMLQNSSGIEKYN
PAFAH1B3 FP inh: inhibitors of human PAFAH1B3; recombinant PAFAH1B3, FP-rhodamine probe, fluorescence polarization; inhibition, % at 3.39 µM; 0.28% of 340,000 active; AID 492972;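 active = inhibition above the screen-wide average of all tested compounds plus 3 SD, cut at about 25% in these data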
PAFAH1B3 conf FP: confirmation of human PAFAH1B3 inhibitors | recombinant PAFAH1B3, FP-Rh activity-based probe, fluorescence polarization | inhibition, % at 3.39 µM | AID 493032 | shares compounds with PAFAH1B3 FP inh | 30% of 390 active;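 active = average inhibition over triplicate runs above the hit cutoff set in the earlier primary screen, cut at about 25% in these data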
Large screens that a line does not name were inactive (follow-up assays come after a bar, where shown).

COC(=O)C1CC(C(=O)OC)C2C(C(=O)OC)CC(C(=O)OC)C12 (configuration not stated)	none (no result: Fh CTSL1 inh, PP5 inh, pPAFAH FP inh)
OCC#Cc1ncc(C(F)(F)F)cc1Cl	PAFAH1B3 FP inh 28.4 | PAFAH1B3 conf FP inactive
Cc1cccc(CCNC(=O)CNS(=O)(=O)c2ccc3nc(C)sc3c2)c1	none
CC(C)(C)c1cc(NS(=O)(=O)c2ccc(Br)s2)no1	none
CC(C)Cn1c(N)c(C(=O)NCC2CCCO2)c2nc3ccccc3nc21 (configuration not stated)	PAFAH1B3 FP inh 32.3 | PAFAH1B3 conf FP inactive
C=CC(=O)Nc1ccc(Br)cc1	PAFAH1B3 FP inh 63.4 | PAFAH1B3 conf FP 56.6
CC(Nc1cccc2ccccc12)C(=O)N/N=C/c1ccccn1 (configuration not stated)	PAFAH1B3 FP inh 36.2 | PAFAH1B3 conf FP inactive
Cc1cc2c(N=O)c(NO)ccc2[nH]1	PAFAH1B3 FP inh 44.2 | PAFAH1B3 conf FP 34.9
NS(=O)(=O)c1ccc(-c2ccc(/C=C3\NC(=S)NC3=O)o2)cc1	PAFAH1B3 FP inh 34.0 | PAFAH1B3 conf FP inactive
O=C1C=C(Nc2ccc(F)cc2)c2ccccc2C1=O	PAFAH1B3 FP inh 34.1 (no result: Fh CTSL1 inh) | PAFAH1B3 conf FP inactive
O=C1c2ccccc2C(=O)c2c(O)c(O)cc(O)c21	pPAFAH FP inh 47.0, PAFAH1B3 FP inh 39.7 (no result: Fh CTSL1 inh, PP5 inh) | PAFAH1B3 conf FP 29.4
COc1ccc2nc(SC(C)C(=O)NCC(=O)Nc3ccc(F)c(F)c3F)[nH]c2c1 (configuration not stated)	none (no result: Fh CTSL1 inh, PP5 inh, pPAFAH FP inh)
CCOc1ccc(S(=O)(=O)n2cc(-c3ccc(F)cc3)c(N)n2)cc1	none
Cc1ccc(C)c(OCCC(=O)OCC(=O)Nc2ccc(Cl)cn2)c1	none
CC1=CC(C)(C)NC(=S)N1c1cccc2cc(S(=O)(=O)O)ccc12	PAFAH1B3 FP inh 29.2 | PAFAH1B3 conf FP inactive
CCCN1CCC(=O)NC1=S	none (no result: Fh CTSL1 inh, PP5 inh, pPAFAH FP inh)
O=C(NCC1CCCO1)c1cn(Cc2ccccc2Cl)nc1-c1ccccc1 (configuration not stated)	none (no result: Fh CTSL1 inh, PP5 inh, pPAFAH FP inh)
CCN(CC)c1ccc(/C=N/NC(=O)Cc2nnc(NC(=O)Nc3ccccc3)s2)cc1	PAFAH1B3 FP inh 35.4 | PAFAH1B3 conf FP 26.3
CC(C)OC(=O)c1ccc(NC(=O)C2C3CC4OC(=O)C2C4C3)cc1 (configuration not stated)	none
CNC1=C(N(C(C)=O)c2ccc(Br)cc2)C(=O)c2ccccc2C1=O	Fh CTSL1 inh 32.7, PAFAH1B3 FP inh 38.1 | PAFAH1B3 conf FP inactive
Cc1cc(C(=O)CSc2nnc(N)s2)c(C)n1CCc1ccc(Cl)cc1	none
CC(C)NCC(O)(c1ccc(Cl)cc1)c1ccc(Cl)cc1	PAFAH1B3 FP inh 28.6 | PAFAH1B3 conf FP inactive
COc1ccc2c(c1)CC=C1C2CCC2(C)C(=O)C(=NO)CC12 (configuration not stated)	PAFAH1B3 FP inh 33.3 (no result: Fh CTSL1 inh, PP5 inh, pPAFAH FP inh) | PAFAH1B3 conf FP 29.1
O=C(O)Cc1ccc(NC(=O)Cc2ccc3ccccc3c2)cc1	none (no result: Fh CTSL1 inh, PP5 inh, pPAFAH FP inh)
O=C(NCc1ccco1)C1(S(=O)(=O)c2ccccc2)CC=CC1	none
CCCCN(C)CCNC(=O)CN1C(=O)CSc2ccc(S(=O)(=O)N3CCCC3)cc21	none
Clc1cccc2sc(N3CCOCC3)nc12	PAFAH1B3 FP inh 29.8 | PAFAH1B3 conf FP inactive
CC(C)OC(=O)c1cc(NC(=S)Nc2ccc([N+](=O)[O-])cc2)cc(C(=O)OC(C)C)c1	none
NNc1nccc(Nc2ccccc2C(=O)O)n1	PAFAH1B3 FP inh 28.3 | PAFAH1B3 conf FP inactive
NS(=O)(=O)c1ccc(NCCCn2ccnc2)c([N+](=O)[O-])c1	none
COCC(C)OC(=O)c1c(N)n(CC(C)C)c2nc3ccccc3nc12 (configuration not stated)	PAFAH1B3 FP inh 35.1 | PAFAH1B3 conf FP inactive
C=CCc1cccc(/C=N/NC(=O)CNc2cccc3ccccc23)c1O	PAFAH1B3 FP inh 26.0 | PAFAH1B3 conf FP inactive
CCc1ccc(NS(=O)(=O)c2ccc(OC)c3ncccc23)cc1	none
CN(CC(=O)Nc1ccccc1Br)C(=O)Cn1[nH]c(=O)c2ccccc2c1=O	none (no result: Fh CTSL1 inh)
COc1cc(C2C(C(=O)c3cc4ccccc4o3)=C(O)C(=O)N2c2cc(C)on2)cc(OC)c1OC (configuration not stated)	none
NNC(=O)/C(=N/Nc1ccccc1)S(=O)(=O)c1ccc(Cl)cc1	PAFAH1B3 FP inh 40.2 | PAFAH1B3 conf FP 37.5
Cc1ccc(Nc2cnn(C34CC5CC(CC(CC(=O)O)(C5)C3)C4)c(=O)c2Cl)cc1C	none
